Reference: PubChem BioAssay (NCATS)
Inconclusive results are not listed. Where a call stands in place of a potency, no number is given. Values without a mark were called inactive. Active and inactive are the calls of the source. The call rests on the fitted dose curve; in most records, active means well fitted curve in the direction sought with a large enough effect; inconclusive means small, poorly fitted or top-dose-only effect, or another doubt; inactive means no such curve, though single readings can be large; an effect the other way counts as inactive or inconclusive.

Columns and labels:
[1] = molecular target: Cytochrome P450 3A7 (Homo sapiens) (UniProt P24462); assay: Cytochrome P450 family 3 subfamily A member 7 (CYP3A7) small molecule antagonists: luciferase biochemical qHTS assay (AID 1963596); further: nearly all actives have a fitted effect of over 40% in size
Chain of Cytochrome P450 3A7 (Homo sapiens) (P24462 whole entry, looked up): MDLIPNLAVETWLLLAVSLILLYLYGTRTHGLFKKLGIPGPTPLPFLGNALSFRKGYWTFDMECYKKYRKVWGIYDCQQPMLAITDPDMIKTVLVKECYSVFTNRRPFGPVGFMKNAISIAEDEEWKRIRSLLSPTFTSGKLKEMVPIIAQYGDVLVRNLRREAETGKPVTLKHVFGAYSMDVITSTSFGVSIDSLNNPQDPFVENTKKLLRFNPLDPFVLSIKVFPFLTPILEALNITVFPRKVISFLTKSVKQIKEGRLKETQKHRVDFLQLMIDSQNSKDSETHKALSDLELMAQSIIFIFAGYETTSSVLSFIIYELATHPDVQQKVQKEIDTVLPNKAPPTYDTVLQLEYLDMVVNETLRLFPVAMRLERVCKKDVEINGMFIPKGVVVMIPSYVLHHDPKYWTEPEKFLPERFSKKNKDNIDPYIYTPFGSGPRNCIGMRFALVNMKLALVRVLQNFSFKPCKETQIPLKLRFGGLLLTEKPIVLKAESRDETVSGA
Procedure, shortened: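 Luminescence read-out (relative luminescence units) after 20 min with detection reagent, which stops the reaction. Enzyme, proluciferin substrate and compound preincubated 10 min, RT; NADPH regeneration system then started 1 h reaction. Ketoconazole as positive control.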

[2] = Viability qHTS for spleen associated tyrosine kinase inhibitor (SYKi) naive MV4-11 cells (AID 1963823); further: nearly all actives have a fitted effect of over 40% in size; further: potency means the concentration at half of the fitted maximal effect
Procedure, shortened: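 Seeding of 500 SYKi-naive MV4-11 cells per well onto pre-dispensed compounds preceded a 72 hr incubation at 37 C. Luminescent CellTiter-Glo signal, read after 10 min at room temperature, reflected viable cells.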

[3] = Viability qHTS for spleen associated tyrosine kinase inhibitor (SYKi) drug resistant MV4-11 cells (AID 1963824); further: nearly all actives have a fitted effect of over 35% in size; further: potency means the concentration at half of the fitted maximal effect
Procedure, shortened: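 CellTiter-Glo luminescence, read 10 min after reagent addition, reports viability after a 72 hr compound exposure. Cells are an MV4-11 line made resistant to SYK inhibition, seeded at 500 per well onto compound-containing plates.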

[4] = Cellular viability qHTS for adrenocortical cancer (ACC) cell line SW-13 (AID 1963989); details: SW-13 ACC cells viability, CellTiter-Glo, 48 h; activity (max response): stronger effect = lower value;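 further: cells grown in serum-free medium with ITS supplement; nearly all actives have a fitted effect of over 65% in size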
Procedure, shortened: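 Here, serum-free SW-13 cultures were dosed up to 46 uM. Following 48 h, ATP-dependent luminescence (CellTiter-Glo) reported viable cells, and logistic modeling produced IC50 values.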

[5] = Cellular viability qHTS for adrenocortical cancer (ACC) cell line NCI-H295R (AID 1963990); further: nearly all actives have a fitted effect of over 60% in size
Procedure, shortened: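 Viability of NCI-H295R after 48 h of treatment (final up to 46 uM) measured through cellular ATP luminescence.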

| Compound | Potency [1] | Potency [2] | Potency [3] | activity (max response) [4] [%] | Potency [5] |
| --- | --- | --- | --- | --- | --- |
| C[C@@H](C1CC[C@@]2(O)C3=CC(=O)[C@@H]4C[C@@H](O)[C@@H](O)C[C@]4(C)[C@H]3CC[C@]12C)[C@H](O)CCC(C)(C)O (stereo partly specified) | inactive | inactive | inactive | -1.09 |  |
| CCCC[N+]1(C)[C@@H]2CC(OC(=O)[C@H](CO)c3ccccc3)C[C@H]1[C@@H]1O[C@@H]12 (stereo partly specified) | inactive | inactive | inactive | 15.3 | inactive |
| O=C(O)COc1ccccc1 | inactive | inactive | inactive | 18.4 | inactive |
| C[N+](C)(C)CCOC(=O)C(O)(c1ccccc1)c1ccccc1 | inactive | inactive | inactive | -5.79 | inactive |
| CCN[C@H](C)Cc1cccc(C(F)(F)F)c1 | inactive | inactive |  | -4.65 | inactive |
| c1ccc2c(c1)sc1ccccc12 | inactive | inactive |  | 0.898 | inactive |
| CCCCn1cc(C(=O)c2cccc3ccccc23)c2ccccc21 | inactive |  | 18.4 µM (active) |  |  |
| O=C(CCCCl)c1ccc(F)cc1 | inactive | inactive | inactive | 6.97 | inactive |
| CCC1(CC)C(=O)C=CNC1=O | inactive | inactive | inactive | 0.834 | inactive |
| Oc1c(Br)cc(Br)cc1Br | inactive | inactive |  |  | inactive |
| CCC1(C2=NCCN2)Cc2ccccc2O1 (stereo unspecified) | inactive | inactive |  | 12 | inactive |
| CC(C)(C)NCC(O)c1cc(Cl)c(N)c(Cl)c1 (stereo unspecified) | inactive | inactive |  | 11.4 | inactive |
| Oc1ccc2c3c1O[C@H]1[C@@H](O)C=C[C@H]4[C@@H](C2)NCC[C@@]341 | inactive | inactive |  | -14.8 | inactive |
| COC(=O)C(Cl)C(=O)OC | inactive | inactive | inactive | -3.15 | inactive |
| CCN(Cc1ccc(Cl)nc1)/C(=C/[N+](=O)[O-])NC | inactive | inactive | inactive | 3.71 | inactive |
| CC(=O)NC1CCSC1=O (stereo unspecified) | inactive | inactive |  | 9.14 | inactive |
| CCC1(c2ccccc2)CCC(=O)NC1=O (stereo unspecified) | inactive | 21.1 µM (active) | 13.3 µM (active) | 7.87 | inactive |
| Oc1cccc2cccnc12 | inactive | inactive | inactive |  | inactive |
| ClCc1cccc(Cl)c1 | inactive | inactive | inactive | 11 | inactive |
| ClCCN1CCCC1 | inactive | inactive | inactive |  | inactive |
| CC(C)(C)NCC(O)c1cc(Cl)c(N)c(C(F)(F)F)c1 (stereo unspecified) | inactive | inactive | inactive | 9.74 | inactive |
| CC[N+]1(CC)CCC(OC(=O)C(O)(c2ccccc2)c2ccccc2)C1 (stereo unspecified) | inactive | inactive | inactive | 5.92 | inactive |
